Measurements from the OligoGym collection.

Target: HIST2H3A
Test: pooled miR-30 sensor sort-seq; sequence = guide strand
Details: shRNA
Further: reference of the scale not given here.

Sequence | sensor-assay potency score (higher = more potent)
TCCGTCTTAAAGTCCTGCGCGA | -1.2
TTGCCGCCGGTCGACTTGCGAG | -1.63
TGGCGCACAGGTTCGTGTCTTC | -0.891
TTGGGCATAATGGTCACGCGCT | -0.549
TTAAAGTCCTGCGCGATCTCGC | -0.191
TTCGTGTCTTCGAACAGCCCCA | -0.563
AAGTCCTGCGCGATCTCGCGTA | -1.16
TGGACTTCTGGTAGCGCCGGAT | -1.34
TGGATGGCGCACAGGTTCGTGT | -1.93
TTGCGGATCAGCAGCTCCGTGG | -1.49

Target: HKR1
Test: as above
Details: shRNA

Sequence | sensor-assay potency score (higher = more potent)
TTGATGAGGACTGACATACTGC | -0.174
TTGATTTCTCCAAATCCTGAGA | -0.892
TTAACTTAGCACAAAAGCCTTG | -0.326
TTAAGGTTTGACTTCAGGCTAA | 0.0194
TACTTTGTCTGTTTCCTCTAGA | 0.778
TACCAGTACAGTCTCATGCATA | -0.938
TTGACTTCCACGTAAAGCCTCG | -0.345
TAACTTAGCACAAAAGCCTTGC | 0.138
ATAAACTTGAAAACAGCTGAGA | -0.36
TTTGACTCCTTGATAAAGCCTG | -0.108
TTTGGTATCTAGCAATGGCTGA | -0.389
TTGACTCCTTGATAAAGCCTGG | -0.606

Target: HLA-DMA
Test: as above
Details: shRNA

Sequence | sensor-assay potency score (higher = more potent)
TTCACTGTCAGCATGGGTGGGA | 0.0511
TCGTGAGTCACAATGCAGGAGA | -0.908
TGCTGGATCATCCACTCGCAGA | -1.77
TAGATGATGAGAACAATGCCCA | -0.0715
TTCGTGAGTCACAATGCAGGAG | 0.512
TGTGTAGCGGTCAATTTCGTGA | -0.684
TCAGCGTGAACACTTCAGCGAT | -1.13
TTACTGACAAAACAGACCAAAG | -1.69
ATTTCGTGAGTCACAATGCAGG | -1.4
TTGGAGTAGGAGCTTCAGGGAC | -1.01
TTGCTGGATCATCCACTCGCAG | -1.31

Target: HLA-DRA
Test: as above
Details: shRNA

Sequence | sensor-assay potency score (higher = more potent)
TTGGTGATCGGAGTATAGTTGG | -0.222
TTCGTGAGCACAGTTACCTCTG | 0.227
AAGTCAAACATAAACTCGCCTG | -0.837
TTCTGCTGCATTGCTTTTGCGC | -0.581
TTAGAGTACGGAGCAATCGAAG | -1.52
TAAACTCGCCTGATTGGTCAGG | -0.677
TCAAACATAAACTCGCCTGATT | -0.205
